Test results taken from PubChem BioAssay (NCATS).
Inconclusive results are not listed. Active and inactive are the calls of the source. Calls come from the whole dose curve; as a rule, active = well fitted inhibition curve with a large enough effect; inconclusive = small, poorly fitted or top-dose-only effect; inactive = no such curve, though single readings can be large or run the other way.

Assay: Primary qHTS for small molecule stabilizers of the endoplasmic reticulum resident proteome: Secreted ER Calcium Modulated Protein (SERCaMP) assay (AID 1508630)
Conditions: SH-SY5Y GLuc-SERCaMP (Gaussia luciferase released on ER calcium loss) secretion, thapsigargin, luminescence; series mostly up to 38.4 µM; activity change, negative = inhibition: at the top concentration
Outline: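 GLuc-SERCaMP-expressing SH-SY5Y cells, pretreated 16 h with compound, are challenged with thapsigargin to empty ER calcium stores; after 4 h, coelenterazine is added directly to the medium and luminescence is imaged.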
% is set by controls: 0 for no effect and ±100 for the full control effect.

Structure (SMILES) | activity change, negative = inhibition
CCOC1OC(=O)C[C@H]1NC(=O)[C@@H]1CCCN1C(=O)[C@@H](NC(=O)c1ccc(N)c(Cl)c1)C(C)(C)C (some centres undefined) | 145% (inactive)
NS(=O)(=O)c1ccc(NC2=CC(=O)c3ccccc3C2=O)cc1 | -18.5% (inactive)
CN1CCN(CCOc2cc(OC3CCOCC3)c3c(Nc4c(Cl)ccc5c4OCO5)ncnc3c2)CC1 | 157% (inactive)
CC1(C)S[C@H]2[C@H](NC(=O)[C@@H](N)c3ccc(O)cc3)C(=O)N2[C@@H]1C(=O)O | 122% (inactive)
